Assay results: PubChem BioAssay
A number with no mark means an inactive call. For some assays here: Entries with a potency or affinity are not part of this list. Active and inactive are the calls of the source. Unless noted, no rule for the calls is given here.

Tests used:
[1] = antimalarial activity against Dd2 strain (AID 2302;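 active = growth inhibition above 50% at the single 2 µM test dose, taken to imply half-maximal potency below 2 µM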;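 also: 0% = DMSO untreated growth and 100% = chloroquine plus artemisinin killed control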); conditions: P. falciparum Dd2 in RBCs, LDH growth readout, 72 h; at 2 µM; stronger effect = higher value
[2] = human hepatoma cell viability loss – ATP luminescence, cytotoxicity control for P. falciparum antimalarial project, primary screen (AID 2303;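 active = inhibition above 50%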;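 also: 0% = DMSO wells and 100% = digitonin-killed cells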); conditions: HepG2 viability, 24-48 h, at 10 µM, stronger effect = higher value
[3] = target: L-lactate dehydrogenase (Plasmodium falciparum (isolate CDC / Honduras)) (UniProt Q27743); experiment: PfLDH activity inhibition – cell lysate, 3D7 strain, counter-screen for P. falciparum growth inhibition project (AID 2304);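 also: 0% = vehicle and 100% = reference inhibitor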; conditions: P. falciparum 3D7 crude extract, LDH APAD/NBT absorbance; at 2 µM; stronger effect = higher value
[4] = inhibition of 3D7 malaria parasite growth – strain 3D7 (AID 2306);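 also: 0% = DMSO wells and 100% = chloroquine plus artemisinin control wells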; conditions: P. falciparum 3D7 erythrocytic growth, LDH absorbance, 72 h; at 2 µM; stronger effect = higher value
[5] = target: Calcium-dependent protein kinase 1 (Plasmodium falciparum (isolate 3D7)) (UniProt P62344); experiment: PfCDPK1 kinase inhibitors, biochemical, TCAMS library (AID 1159585; cut-off not given, nearly all actives have IC50 up to about 0.98 µM;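 also: inhibitors leave more ATP so luminescence rises with inhibition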); conditions: recombinant PfCDPK1, Kinase-Glo ATP depletion luminescence
[6] = target: Plasmodium falciparum protein kinase 6 (PK6, PF3D7_1337100) (UniProt Q8IDW1); experiment: PfPK6 kinase inhibitors, biochemical, TCAMS library (AID 1159586); conditions: recombinant PfPK6, Kinase-Glo ATP depletion luminescence
[7] = target: Protein kinase 7 (PK7), Plasmodium falciparum 3D7 (PF3D7_0213400) (UniProt Q7YTF7); experiment: inhibition of Plasmodium PK7 catalytic activity – biochemical, TCAMS antimalarial set, Kinase-Glo luminescence (AID 1159587); conditions: recombinant PfPK7, Kinase-Glo ATP depletion luminescence
[8] = target: Calcium-dependent protein kinase 4 (Plasmodium falciparum (isolate 3D7)) (UniProt Q8IBS5); experiment: PfCDPK4 kinase inhibitors, biochemical, TCAMS library (AID 1159588; cut-off not given, nearly all actives have IC50 up to about 0.91 µM); conditions: recombinant PfCDPK4, Kinase-Glo ATP depletion luminescence
Calcium-dependent protein kinase 4 (Plasmodium falciparum (isolate 3D7)), sequence (Q8IBS5 whole entry, looked up): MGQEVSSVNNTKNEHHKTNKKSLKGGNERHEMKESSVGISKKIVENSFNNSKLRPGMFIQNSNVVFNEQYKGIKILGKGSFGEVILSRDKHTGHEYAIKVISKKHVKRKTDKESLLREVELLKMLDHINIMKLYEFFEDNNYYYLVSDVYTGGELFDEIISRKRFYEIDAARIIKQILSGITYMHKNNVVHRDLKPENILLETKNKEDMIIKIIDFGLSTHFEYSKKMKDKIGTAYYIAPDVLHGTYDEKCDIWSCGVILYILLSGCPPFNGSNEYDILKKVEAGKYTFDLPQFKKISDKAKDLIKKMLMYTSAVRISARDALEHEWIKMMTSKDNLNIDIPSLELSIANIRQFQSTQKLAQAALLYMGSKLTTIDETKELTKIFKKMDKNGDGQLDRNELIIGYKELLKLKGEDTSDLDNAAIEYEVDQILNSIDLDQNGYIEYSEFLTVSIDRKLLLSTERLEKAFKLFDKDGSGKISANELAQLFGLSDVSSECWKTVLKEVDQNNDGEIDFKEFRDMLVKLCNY

L-lactate dehydrogenase (Plasmodium falciparum (isolate CDC / Honduras)), sequence (Q27743 whole entry, looked up): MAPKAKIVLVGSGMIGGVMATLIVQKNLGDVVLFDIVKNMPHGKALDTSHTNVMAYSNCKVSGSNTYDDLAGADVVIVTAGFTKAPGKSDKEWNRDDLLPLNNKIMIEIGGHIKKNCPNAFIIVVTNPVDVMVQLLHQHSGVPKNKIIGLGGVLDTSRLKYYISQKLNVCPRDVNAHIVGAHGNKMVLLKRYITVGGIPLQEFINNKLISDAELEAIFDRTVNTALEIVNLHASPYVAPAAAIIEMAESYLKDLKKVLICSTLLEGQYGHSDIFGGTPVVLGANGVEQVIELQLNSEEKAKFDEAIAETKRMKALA
Calcium-dependent protein kinase 1 (Plasmodium falciparum (isolate 3D7)), sequence (P62344 whole entry, looked up): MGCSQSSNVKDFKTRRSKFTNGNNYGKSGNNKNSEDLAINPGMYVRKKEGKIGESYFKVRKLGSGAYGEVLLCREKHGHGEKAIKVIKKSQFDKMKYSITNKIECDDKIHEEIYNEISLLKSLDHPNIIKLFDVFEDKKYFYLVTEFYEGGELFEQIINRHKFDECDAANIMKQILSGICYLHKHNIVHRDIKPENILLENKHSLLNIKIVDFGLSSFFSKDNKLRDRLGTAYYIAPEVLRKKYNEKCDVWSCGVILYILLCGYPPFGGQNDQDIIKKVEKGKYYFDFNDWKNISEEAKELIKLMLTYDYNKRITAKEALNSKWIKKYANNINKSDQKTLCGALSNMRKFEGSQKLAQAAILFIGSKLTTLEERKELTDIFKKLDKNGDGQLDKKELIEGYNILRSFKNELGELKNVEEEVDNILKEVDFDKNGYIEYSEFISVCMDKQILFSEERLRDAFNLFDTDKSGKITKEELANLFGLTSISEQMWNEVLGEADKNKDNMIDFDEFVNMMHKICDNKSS
Protein kinase 7 (PK7), Plasmodium falciparum 3D7 (PF3D7_0213400), sequence (Q7YTF7 1-343): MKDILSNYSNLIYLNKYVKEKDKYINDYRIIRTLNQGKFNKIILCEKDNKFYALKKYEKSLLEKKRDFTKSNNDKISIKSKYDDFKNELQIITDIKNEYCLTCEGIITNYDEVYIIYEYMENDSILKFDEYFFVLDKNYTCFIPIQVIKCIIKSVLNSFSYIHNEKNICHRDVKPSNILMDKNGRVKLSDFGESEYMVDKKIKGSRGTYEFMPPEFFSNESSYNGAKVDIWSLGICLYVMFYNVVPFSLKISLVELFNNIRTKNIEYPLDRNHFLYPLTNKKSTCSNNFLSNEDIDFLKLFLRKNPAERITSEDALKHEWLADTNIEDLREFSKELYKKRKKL
Plasmodium falciparum protein kinase 6 (PK6, PF3D7_1337100), sequence (Q8IDW1 1-305): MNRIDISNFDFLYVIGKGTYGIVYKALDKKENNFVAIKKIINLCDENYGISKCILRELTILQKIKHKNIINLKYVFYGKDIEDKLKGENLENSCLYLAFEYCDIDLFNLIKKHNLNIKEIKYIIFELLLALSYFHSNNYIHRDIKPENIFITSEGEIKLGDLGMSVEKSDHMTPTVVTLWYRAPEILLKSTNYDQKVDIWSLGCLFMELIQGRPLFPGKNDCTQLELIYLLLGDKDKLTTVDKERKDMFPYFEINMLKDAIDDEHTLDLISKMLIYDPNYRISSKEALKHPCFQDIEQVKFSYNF

Row | Structure (SMILES) | growth inhibition [1] | inhibition [2] | inhibition [3] | growth inhibition [4] | outcome [5] | outcome [6] | outcome [7] | outcome [8]
1 | CCNc1cc(C(=O)N[C@@H](Cc2ccc(F)c(F)c2)[C@H](O)CNC2CCCCC2)cc(N2CCCCS2(=O)=O)c1 | 84% (active) | 1% | -2% | 100% (active) | inactive | inactive | inactive | inactive
2 | CCCCNCc1ccc(OCc2cccc(COc3ccc(CNCCCC)cc3)c2)cc1 | 35% | 98% (active) | 5% | 100% (active) | inactive | inactive | inactive | inactive
3 | Cc1cc(F)ccc1C1CCN(CCCCNC(=O)c2ccc(NC(=O)c3ccc(Cl)cc3)cc2)CC1 | 79% (active) | 19% | 0% | 101% (active) | inactive | inactive | inactive | inactive
4 | COc1ccc(S(=O)(=O)NC2CCN(CCNC(=O)Nc3cc(C)nc4ccccc34)C2)cc1 (stereo not given) | 41% | -2% | 1% | 88% (active) | inactive | inactive | inactive | inactive
5 | NC(N)=Nc1nc(-c2cccc(NC(=O)NCCc3c[nH]c4ccc(OCc5ccccc5)cc34)c2)cs1 | 30% | -2% | 0% | 101% (active) | inactive | inactive | inactive | inactive
6 | CC(C)CCN=C(N)Nc1ccc(OCCCCCOc2ccc(NC(N)=NCCC(C)C)cc2)cc1 | 67% (active) | 14% | 6% | 85% (active) | inactive | inactive | inactive | inactive
7 | CCCNC[C@@H](O)[C@H](Cc1ccccc1)NC(=O)c1cc(NCC)cc(N2CCCC2=O)c1 | 76% (active) | -9% | 1% | 100% (active) | inactive | inactive | inactive | inactive
8 | CCNc1nc(OCC(F)(F)F)nc(N(c2ccccc2)c2ccccc2)n1 | 83% (active) | 5% | 1% | 100% (active) | inactive | inactive | inactive | inactive
9 | COc1ccccc1-n1ccnc1SCC(=O)Nc1cccc(C(F)(F)F)c1 | 96% (active) | 1% | -2% | 95% (active) | inactive | inactive | inactive | inactive
10 | COc1ccc(OCC(=O)Nc2cc(-c3nc4ccccc4[nH]3)ccc2Cl)cc1 | 33% | 18% | -4% | 94% (active) | inactive | inactive | inactive | inactive
11 | Cc1ccc(C(=O)NC2CCN(CCNC(=O)Nc3cc(C)nc4ccccc34)CC2)cc1 | 76% (active) | -12% | -8% | 98% (active) | inactive | inactive | inactive | inactive
12 | FC(F)(F)COc1c(CNCCCCCCNCc2ccc3ccccc3c2OCC(F)(F)F)ccc2ccccc12 | 79% (active) | 100% (active) | 6% | 101% (active) | inactive | inactive | inactive | inactive
13 | O=[N+]([O-])c1ccc(-c2ccc(C=NNc3nc(Nc4ccccc4)nc(Nc4ccccc4)n3)o2)cc1 | 12% | -4% | 1% | 91% (active) | inactive | inactive | inactive | inactive
14 | CN(c1ccccc1)c1ccnc(/N=C(\N)Nc2ccc(Cl)cc2)n1 | 6% | 30% | -1% | 87% (active) | inactive | inactive | inactive | inactive
15 | CCOC(=O)/C(=N\OC(C)(C)C(=O)NCc1ccc(O)c(O)c1)c1csc(NC(c2ccccc2)(c2ccccc2)c2ccccc2)n1 | 99% (active) | 13% | -3% | 100% (active) | inactive | inactive | inactive | inactive
16 | CCN(C)c1cc(C(=O)N[C@@H](Cc2ccccc2)[C@H](O)CNC(C)(C)c2cccc(OC)c2)cc(N2CCCC2=O)c1 | 81% (active) | -1% | 1% | 100% (active) | inactive | inactive | inactive | inactive
17 | Cc1cc(-c2ccc(CNC3CCN(C)CC3)cc2)ccc1S(=O)(=O)NCc1ccccc1 | 97% (active) | 52% (active) | 5% | 100% (active) | inactive | inactive | inactive | inactive
18 | Cc1[nH]c(C)c(-c2ccc(CCc3ccc(C(F)(F)F)cc3)nc2)c(=O)c1Cl | 97% (active) | 24% | 2% | 97% (active) | inactive | inactive | inactive | inactive
19 | Cc1nc(-c2cccc3c(NC(=O)N4CCc5cc6nccc(N7CCN(C)CC7)c6cc54)cccc23)no1 | 97% (active) | 45% | 2% | 100% (active) | inactive | inactive | inactive | inactive
20 | Oc1ccc(Br)cc1C(O)CNCc1ccccc1OCc1ccccc1 (stereo not given) | 100% (active) | 25% | 4% | 101% (active) | inactive | inactive | inactive | inactive

Row | Structure (SMILES) | growth inhibition [1] | inhibition [2] | inhibition [3] | growth inhibition [4] | outcome [5] | outcome [6] | outcome [7] | outcome [8]
21 | O=C(Cc1cccc(O)c1)Nc1ccc(-c2cccc(-c3nc4ccc(C(F)(F)F)cc4[nH]3)c2)cc1 | 1% | 14% | 2% | 86% (active) | inactive | inactive | inactive | inactive
22 | Cc1cc2ncn(-c3nccc(NCc4ccc(F)c(C)c4)n3)c2cc1C | 82% (active) | 10% | -3% | 90% (active) | inactive | inactive | inactive | inactive
23 | COc1ccc(N2CCN(c3nc(Nc4ccc(NC(C)=O)cc4)nc(N4CCCC4)n3)CC2)cc1 | 38% | -7% | -2% | 91% (active) | inactive | inactive | inactive | inactive
24 | O=C(NCc1cccc(F)c1)Nc1cccc(-c2cccc(-c3nc4ccccc4[nH]3)c2)c1 | 27% | 28% | -1% | 96% (active) | inactive | inactive | inactive | inactive
25 | C[C@@H]1CN(c2cnn(Cc3ccc(NC(=O)Nc4cccc(C(F)(F)F)c4)cc3)c(=O)c2Cl)C[C@H](C)N1 | 31% | -10% | -7% | 86% (active) | inactive | inactive | inactive | inactive
26 | N#CC(c1ccc(F)cc1)c1ccc2c(C(F)(F)F)cc(C(F)(F)F)nc2n1 (stereo not given) | 89% (active) | 9% | 2% | 97% (active) | inactive | inactive | inactive | inactive
27 | Cc1cccc2[nH]c(-c3ccc(-c4ccc(CN5CCCCC5)cc4)cc3)nc12 | 99% (active) | 27% | -2% | 100% (active) | inactive | inactive | inactive | inactive
28 | CC(=O)N(C)C1CCN(Cc2cccc(-c3ccc(-c4nc5ccc(F)cc5[nH]4)cc3)c2)C1 (stereo not given) | 19% | 24% | 0% | 92% (active) | inactive | inactive | inactive | inactive
29 | N#Cc1cccc(C(=O)Nc2cccc(-c3ccc(C(=O)Nc4cccnc4)cc3)c2)c1 | 10% | 39% | -1% | 89% (active) | inactive | inactive | inactive | inactive
30 | Cc1cc(NN=Cc2ccccc2[N+](=O)[O-])c2ccccc2n1 | 100% (active) | 10% | -2% | 100% (active) | inactive | inactive | inactive | inactive
31 | CCN(CC)CCNC(=O)c1ccc(NC(=O)c2ccc(-c3cc(NC(=O)CC4CCCC4)ccc3C)cc2)cc1 | 95% (active) | 12% | -5% | 99% (active) | inactive | inactive | inactive | inactive
32 | COc1ccc2nccc([C@@H](O)CN3CCC(NCc4ccc5cccc(O)c5n4)CC3)c2c1 | 40% | 10% | 1% | 93% (active) | inactive | inactive | inactive | inactive
33 | CCN(CC)CCCNCc1ccc(-c2ccc(C(F)(F)F)cc2)cc1 | 35% | 53% (active) | -4% | 95% (active) | inactive | inactive | inactive | inactive
34 | Cc1ccc(F)cc1S(=O)(=O)Nc1ccc(CCN2CCC(N3CCCCC3)CC2)cc1 | 15% | 25% | -3% | 99% (active) | inactive | inactive | inactive | inactive
35 | COc1cc(C(=O)NC2CC(C)(C)NC(C)(C)C2)ccc1-c1cc2cc(Cl)c(Cl)cc2[nH]1 | 31% | 41% | 6% | 99% (active) | inactive | inactive | inactive | inactive
36 | CCCOc1cccc(C(=O)N[C@@H](Cc2ccccc2)[C@H](O)CNCc2ccccc2OC)c1 | 61% (active) | 11% | 0% | 95% (active) | inactive | inactive | inactive | inactive
37 | COC(=O)c1cccc(N2CCN(CCCNC(=O)/C(=C/C=C/c3cc4cc(Cl)c(Cl)cc4[nH]3)OC)CC2)c1 | 59% (active) | 38% | -1% | 100% (active) | inactive | inactive | inactive | inactive
38 | COc1ccc(Br)cc1/C=C/C(=O)Nc1ccc2c(c1)CCCN(C)C2 | 10% | 8% | 1% | 84% (active) | inactive | inactive | inactive | inactive
39 | COc1cccc2cc(C(=O)N[C@@H](CC(C)C)C(=O)NC3CC[C@@H](C)N(C(=O)Nc4ccncc4)CC3=O)oc12 (stereo not given in full) | 90% (active) | 7% | -7% | 95% (active) | inactive | inactive | inactive | inactive
40 | CNC(=O)c1cncc(/C=C/c2ccccc2S(N)(=O)=O)c1 | 77% (active) | 17% | -1% | 100% (active) | inactive | inactive | inactive | inactive
